HCV inh: inhibitors of hepatitis C virus infection; Huh7.5.1 HCVcc-Cre infection, luciferase reporter, 44 h; Potency, µM (doses to about 41.8 µM), for the others: top-dose activity change, negative = inhibition, usual class: inhibitors; hit rate 3.4% among 340,000; AID 651820; active means well fitted inhibition curve with a large enough effect; inconclusive means small, poorly fitted or top-dose-only effect, or another doubt; inactive means no such curve, though single readings can be large or run the other way
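HCVcc-Cre virus at an moi near 0.5 was added right after compound to cells cultured 4 h from seeding (1,000 cells/well). Luciferase activity was determined 44 h later, 15 min after substrate addition at RT.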
VACV mCherry inh: vaccinia inhibition (mCherry reporter) | Potency, µM (series often up to 36.5 µM), for the others: top-dose activity change, negative = inhibition, hits mostly inhibitors | Vaccinia virus mCherry reporter infection, fluorescence | hit rate 0.63% among 310,000; calls by dose curve; tested in A549 cells; further: nearly all actives have a fitted effect of over 35% in size
VACV Venus inh: vaccinia inhibition (Venus reporter); AID 720580; Potency, µM (top dose mostly 36.5 µM), for inactives: top-dose activity change, negative = inhibition, actives largely listed as inhibitors; Vaccinia virus Venus reporter expression, fluorescence; hit rate 0.46% among 330,000; calls by dose curve; tested in A549 cells; further: nearly all actives have a fitted effect of over 30% in size
* marks the source's active call; other numbers are inactive results; i = inactive; ? = inconclusive; . = no result shown; [ ] = dose if it differs, or a comment. Only some compounds are listed: those with a hit (about 3.3% of all), similar ones and a draw of the others. On the % scale 0 is the no-effect control and ±100 the full control effect; potency means the concentration at half of the fitted maximal effect.

SMILES	HCV inh	VACV mCherry inh	VACV Venus inh
COc1ccc(CN2C[C@@H](CO)O[C@@H](n3cnc4c(N5CCCC5)ncnc43)C2)cc1	.	12%	-2%
Cc1c(C(=O)Nc2ccc(-c3nnc4n3CCCCC4)cc2)oc2c1ccc1ccccc12	-57%	14µM*	?
CCc1ccc(N(CC(=O)NCC2CCCO2)C(=O)CCC(=O)Nc2nccs2)cc1 (stereo not drawn)	9%	-11%	0%
C=CC(=O)Nc1cccc(Oc2ncnc3[nH]cc(-c4cnc5ccccc5c4)c23)c1	?	?	11µM*
C/C(=N\Nc1ccccn1)c1ccc(OC(F)F)cc1	8.9µM*	?	?
CC(Sc1ncnc2sccc12)C(=O)Nc1ccc(C(N)=O)cc1 (stereo not drawn)	0%	.	.
CC(=O)Nc1ccc(NC(=O)CCn2c(=S)oc3ccccc32)cc1	6%	.	.
C[C@]12c3[nH]c4ccccc4c3CCN1C(=O)C(CC(=O)NCCN1CCOCC1)C[C@@H]2C(=O)N1CCCCC1 (stereo partly drawn)	-1%	i	-17%
COc1ccc(-c2sc3cc4c(cc3c2C#CC2(O)CCCCC2)OCO4)cc1	1.6µM*	?	?
Cc1cc2ccccn2c1C(=O)c1ccc(NN)c([N+](=O)[O-])c1	-21%	0.89µM*	?
CC(C)N(Cc1ccccc1)C(=O)COC(=O)c1ccc(S(=O)(=O)N2CCOCC2)cc1	15%	-12%	-1%
Cc1ccc(Cn2c(CNC(=O)c3ccc(Cl)c([N+](=O)[O-])c3)nc3cccnc32)cc1	.	-12%	-9%
CCCN(CCC)CCCNC(=S)Nc1ccc2nc(N3CCN(C)CC3)cc(C)c2c1	13µM*	.	.
COc1ccc(NC(=S)/N=C(\N)Nc2nc(C)c3ccc(C)cc3n2)cc1	11µM*	.	.
COc1ccc(CCC(=O)Nc2ccc(OC)c(S(=O)(=O)N3CCCCC3)c2)cc1OC	10µM*	.	.
Cc1ccc(S(=O)(=O)NCCOc2cc(C)ccc2C)cc1	-2%	.	.
Cc1ccccc1OCC(=O)Nc1cc(S(=O)(=O)N2CCCCC2)ccc1N1CCN(C)CC1	11µM*	?	?
COc1cc(N(C)C)ccc1/C=C/c1ccnc2ccccc12	.	-28%	47%
Cc1nn(S(=O)(=O)c2ccc(Br)cc2)c(C)c1S(=O)(=O)N1CCCCCC1	.	1%	-1%
CC1(c2ccc3ccccc3c2)NC(=O)N(CC(=O)N2CCC(C(N)=O)CC2)C1=O (stereo not drawn)	28%	i	0%
O=C(Oc1ccc(Cl)c2cccnc12)c1ccco1	?	.	-8%
COc1ccc(NC(=O)CC2SC(N3CCOCC3)=NC2=O)cc1OC (stereo not drawn)	10%	.	.
CC1Oc2cc3oc4c(O)c5c(cc4c(=O)c3c(O)c2C1(C)C)C=CC(C)(C)O5 (stereo not drawn)	5µM*	-15%	-13%
CCN(CC(=O)NCc1ccc(Cl)cc1)C(=O)CN1C(=O)NC(C)(c2ccccc2)C1=O (stereo not drawn)	12%	-16%	-15%
CC(C)(C)C1CCC(=O)N(CCSc2ccccc2)CC1 (stereo not drawn)	3.5µM*	-19%	-15%
SMILES	HCV inh	VACV mCherry inh	VACV Venus inh
O=C(Nc1nccs1)C1CCN(S(=O)(=O)c2cccs2)CC1	-12%	-24%	-13%
O=C(Cn1ncc2c3ccccc3n(Cc3ccccc3F)c2c1=O)NCc1ccccc1Cl	.	-22%	-23%
Cc1ccc(CNC(=O)COC(=O)CCOc2ccc(C)cc2)cc1	-6%	-14%	-4%
C=CCn1c(SCC(=O)c2cccs2)nc2sc(CC)cc2c1=O	3.2µM*	.	.
CCC(C(=O)Nc1cc(OC)c(NC(=O)c2ccccc2)cc1OC)c1ccccc1 (stereo not drawn)	11µM*	-12%	-11%
O=C(Nc1ccc(Cl)c(Cl)c1)Nc1ccc(N2CCCC2)c(S(=O)(=O)Nc2ccccc2Cl)c1	?	13µM*	11µM*
CCOc1ccc2c(c1)sc(N)[n+]2Cc1cc(C)cc2cccnc12	?	?	-25%
CCN(CC)c1ccc(NC(=O)c2sc3nc(-c4ccccc4)cn3c2C)cc1	.	-7%	?
COc1cccc(NC(=S)N2CCN(S(=O)(=O)c3ccccc3)CC2)c1	1%	-4%	-28%
O=C1S/C(=C\c2ccc(N3CCOCC3)o2)C(=O)N1Cc1c(F)cccc1Cl	?	-7%	20%
O=C(NCCc1nnc2n1CCN(Cc1c(F)cccc1F)CC2)c1ccc(F)cc1	.	-16%	-16%
Cc1cccc(NC(=O)Cn2nnc(C(=O)NCc3cccs3)c2N)c1	.	-2%	0%
CCc1ccc(NC(=O)C2CCN(S(=O)(=O)c3cccs3)CC2)cc1	4.5µM*	-7%	-29%
C/C(=N\NC(=O)c1cc2ccccc2cc1O)c1ccccn1	3.2µM*	?	-9%
Cc1nn(Cc2ccccc2)c(Cl)c1C(=O)OC(C)C(=O)Nc1ccc(F)cc1Cl (stereo not drawn)	?	i	-7%
O=C(c1cc(S(=O)(=O)N2CCOCC2)ccc1F)N1CCN(Cc2ccccc2)CC1	6%	i	-7%
CCCOc1ccc(-c2nonc2NC(=O)COc2ccc(C)cc2)cc1OCCC	.	-3%	-8%
COc1ccc(-c2noc(CSc3nc4ccccc4[nH]3)n2)cc1OC	.	-14%	-12%
CCn1c(=O)n(CC)c2cc(N3CCCC3)c(NC(=O)c3ccccc3F)cc21	13µM*	?	-8%
COc1ccccc1C(=O)Nc1ccc2c(c1)nc1n2CCN(Cc2ccccc2)C1	?	-13%	-27%
Cc1occc1C(=O)Nc1cccc(C(F)(F)F)c1	-27%	.	.
COc1ccc(-c2noc(N3CCC(C(=O)N(C)c4ccccc4)CC3)n2)cc1	11µM*	-8%	?
Cc1nc2cc(NC(=O)[C@@H]3C[C@@H](Sc4ccccn4)CN3Cc3cccc(Cl)c3)ccc2s1	.	-8%	2%
CCc1nn(CCCC(=O)NCc2ccccc2C)c(=O)c2cc3occc3n12	?	-15%	-12%
CCc1ccc(C(=O)NNC(=O)CCC2CCCCC2)cc1	0%	8%	-1%
SMILES	HCV inh	VACV mCherry inh	VACV Venus inh
Cc1ccc(NS(=O)(=O)c2ccc3c(c2)NC(=O)CCS3)cc1F	-10%	?	-19%
O=C(Nc1cccnc1)c1cc(-c2ccc(Br)cc2)nc2ccccc12	3.2µM*	i	5%
Cc1ccccc1OCC(=O)Nc1ccc2nc(SCC(=O)N3CCCC3)sc2c1	.	-4%	-10%
COc1ccc(Cl)cc1C(=O)Nc1ccccc1N1CCN(C)CC1	?	-15%	-26%
Cc1c(CC(=O)N2CCCCC2)c(=O)oc2c(C)c3occ(C(C)(C)C)c3cc12	.	-26%	-27%
COc1ccc(/C=N/NC(=O)c2cccc(C(=O)N/N=C/c3ccc(OC)c(OC)c3)n2)cc1OC	13%	.	.
CCC(NC(=O)NNC(N)=S)(C(F)(F)F)C(F)(F)F	16%	?	28µM*
CC1CCC(C(=O)NC(C(=O)NCCc2ccc(S(N)(=O)=O)cc2)C(C)C)CC1 (stereo not drawn)	12%	.	.
CC1CCN(c2nc(-c3ccc(C(C)(C)C)cc3)nc3ccccc23)CC1	.	-12%	-11%
COc1ccc(CCNC(=O)CSC2=NS(=O)(=O)c3ccccc3N2)cc1OC	18%	i	-18%
